Screening results: PubChem BioAssay, National Center for Advancing Translational Sciences (NCATS)
The list is not random: actives were taken first. Their share in the collection is about 6.5%.
Marburg entry inh – blocks Marburg virus binding to or entry into cells. Potency, µM (titrated, usually from 37.8 µM), most hits filed as inhibitors. Marburg virus pseudotyped entry inhibition, cell reporter. 300,000 tested, 1.8% active; calls by dose curve; tested in HEK293 cells
VACV Venus inh – vaccinia inhibition (Venus reporter); Vaccinia virus Venus reporter expression, fluorescence; Potency, µM (highest dose often 36.5 µM), actives largely listed as inhibitors; 330,000 tested, 0.46% active; AID 720580; calls by dose curve; tested in A549 cells; further: nearly all actives have a fitted effect of over 30% in size
Vaccinia mCherry – vaccinia inhibition (mCherry reporter); Vaccinia virus mCherry reporter infection, fluorescence; Potency, µM (series often up to 36.5 µM), most hits filed as inhibitors; 310,000 tested, 0.63% active; calls by dose curve; tested in A549 cells; further: nearly all actives have a fitted effect of over 35% in size
FMDV antiviral – blocks foot and mouth disease virus; FMDV antiviral cell-based qHTS; Potency, µM (top dose mostly 57.9 µM), actives largely listed as inhibitors; 410,000 tested, 1.2% active; AID 1159524; calls by dose curve; tested in HEK293T cells; further: read-out not given here; nearly all actives have a fitted effect of over 45% in size
LASV entry inh – Lassa virus entry inhibition; 300,000 tested, 1.2% active; Lassa virus pseudotype entry inhibition, cell reporter; Potency, µM (highest dose often 37.9 µM), most hits filed as inhibitors; calls by dose curve; tested in HEK293 cells; further: nearly all actives have a fitted effect of over 50% in size
HCMV antiviral – inhibitors of human cytomegalovirus; HFF cells, HCMV-luciferase reporter, 72 h; hits give low values; activity change, negative = inhibition, % at 57.5 µM; 410,000 tested, 4.5% active; in the data active means activity change below about -60%; inconclusive means no clear call, values can overlap the other calls; inactive means above about -39%
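Inhibition of viral replication was scored as loss of reporter luminescence in HFFs infected with HCMV-luciferase (MOI 1 PFU/cell) for 72 h; compounds tested at 2 doses, normalized to buffer and Salinomycin controls.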
WI-38 tox – counter-screen for perinucleolar compartment inhibitors: WI-38 cytotoxicity | shares compounds with Marburg entry inh | WI-38 normal lung fibroblasts, ATPLite luminescence ATP viability, 24 h | Potency, µM (series often up to 46.1 µM), most hits filed as inhibitors | 120 tested, under 10 active
PNC inh conf – confirmation of perinucleolar compartment assembly inhibitors; 120 tested, 50% active; PC3M PTB-GFP, PNC prevalence imaging, 16 h; shares compounds with Marburg entry inh; Potency, µM (series often up to 46.1 µM), hits mostly inhibitors
PC3M casp3-7 – activates caspase 3/7 in PC3M cells in PNC counter-screen; shares compounds with Marburg entry inh; PC3M-GFP caspase 3/7 activation, luminescence, 24 h; activity change, positive = activation, % at 46.1 µM; 120 tested, under 10 active; AID 2731
Numbers stand for hits; - = inactive; ? = inconclusive; . = not tested or not shown; [ ] = remark or other dose. Unless noted, the call rests on the fitted dose curve; in most records, active means well fitted curve in the direction sought with a large enough effect; inconclusive means small, poorly fitted or top-dose-only effect, or another doubt; inactive means no such curve, though single readings can be large; an effect the other way counts as inactive or inconclusive.

SMILES | Marburg entry inh | VACV Venus inh | Vaccinia mCherry | FMDV antiviral | LASV entry inh | HCMV antiviral | WI-38 tox | PNC inh conf | PC3M casp3-7
Cc1ccc(NC2=C/C(=N/S(=O)(=O)c3cccs3)c3ccccc3C2=O)cc1 | 4.61µM | ? | - | 7.94µM | 4.11µM | -102.0 | 31.6µM | 25.1µM | ?
O=C1C(Nc2ccccc2)=C/C(=N/S(=O)(=O)c2cccs2)c2ccccc21 | 4.11µM | 10µM | 8.91µM | ? | ? | . | 28.2µM | ? | ?
Cc1cccc(C(C)C)c1NC(=O)COC(=O)c1cccc(S(=O)(=O)N2CCc3ccccc3C2)c1 | - | - | - | - | ? | -79.0 | . | . | .
O=C(NCc1cccnc1)/C(=C/c1ccc(-c2cccc(C(F)(F)F)c2)o1)NC(=O)c1ccccc1 | ? | - | - | - | ? | - | . | . | .
O=C(NNC(=S)NC(=O)c1ccccc1)c1ccc([N+](=O)[O-])cc1 | . | . | . | - | . | - | . | . | .
Cc1ccc(CNC(=O)c2ccc(CS(=O)(=O)c3ccccc3)o2)cc1 | . | . | . | ? | . | -60.5 | . | . | .
O=S(=O)(c1cc(F)ccc1F)N1CCN(c2ccccn2)CC1 | . | . | . | - | . | - | . | . | .
C/C(=N/NC(=O)CNC(=O)COc1cccc(C)c1)c1ccco1 | ? | - | - | - | - | - | . | . | .
CSc1nc(-c2ccc(C)cc2)nc(C(Cl)Cl)n1 | ? | . | . | - | ? | . | - | 13µM | ?
O=C(NCc1ccco1)C1CCN(Cc2ccc(F)cc2)CC1 | - | - | . | - | - | - | - | - | -
C[C@@H]1ON(C)[C@H]2C[C@H]3c4[nH]c5c(-c6ccc(C(F)(F)F)cc6)cccc5c4CCN3C(=O)[C@@H]12 | . | . | . | . | . | - | . | . | .
O=C(CSc1ccccc1)NCc1ccccc1 | - | - | - | - | - | - | . | . | .
COc1cccc(CC(=O)Nc2nc(-c3cc(OC)ccc3OC)cs2)c1 | - | ? | ? | - | . | - | . | . | .
COc1ccc(Cc2nnc(N/N=C/c3ccc(O)cc3)[nH]c2=O)cc1OC | ? | ? | 1.1µM | - | ? | -100 | ? | ? | -
CCOC(=O)C(C)NC(=O)c1cc2c(=O)[nH]c3ccc(C)cc3c2s1 (stereo unspecified) | ? | - | - | - | . | - | . | . | .
C=C1C=C(C(F)F)n2ncc(C(=O)NCc3ccccc3)c2N1 | . | - | - | . | . | . | . | . | .
CCOC(=O)c1nnn(-c2nonc2-n2cccc2)c1CN1CCC(C)CC1 | ? | - | - | - | ? | ? | . | . | .
COc1ccc(-c2n[nH]c(=S)n2/N=C/C=C\c2ccccc2OC)cc1 | - | - | - | - | ? | - | . | . | .
CN(C)c1nc(OCCNC(=O)COc2ccccc2Cl)nc(N(C)C)n1 | - | . | . | - | - | - | - | ? | -
O=C(NC(Cc1c[nH]c2ccccc12)C(=O)Nc1ccc(OC(F)(F)F)cc1)c1cccs1 (stereo unspecified) | 2.59µM | - | ? | ? | 2.06µM | -97.0 | - | 7.08µM | -
O=C(c1ccc(S(=O)(=O)N2CCCC2)cc1)N1CCCCC1 | - | - | - | - | - | - | . | . | .
Cc1cc(C(=O)N/N=C/c2cc(Br)cc(Br)c2OC(=O)c2ccccc2)n[nH]1 | - | . | . | . | ? | . | - | ? | -
NC(=O)c1cc2ccncc2c2ccccc12 | . | ? | - | - | . | -99 | . | . | .
CCc1nn(CC(=O)N2CCN(c3cccc(C(F)(F)F)c3)CC2)c(=O)c2cccn12 | ? | - | - | - | - | - | . | . | .
CCCCCCc1cc2cc(-c3nnc(-c4ccccc4O)o3)c(=O)oc2cc1O | - | - | - | ? | - | -104.1 | . | . | .
O=C(N/N=C/c1ccc[nH]1)c1ccccc1OCc1ccc(F)cc1 | - | - | - | - | - | ? | . | . | .
